Assay results as given in PubChem BioAssay (Tox21).
Records with an inconclusive call do not appear. Activity calls are given as the source filed them. Unless noted, calls follow the shape of the dose curve; as a rule, active = well fitted curve in the direction sought with a large enough effect in the repeat runs; inconclusive = weak or mixed curves; inactive = no such curve, though single readings can be large; an effect the other way counts as inactive or inconclusive.

Key:
[1] = qHTS RealTime-Glo MT Cell Viability Assay in HEK293 cells - 8 hour (AID 1224887); also: nearly all actives have a fitted effect of over 50% in size; also: potency is read from the fitted curve at half-maximal effect
Outline: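 Nonlytic bioluminescent viability monitoring. HEK293 at 600 cells/well with reagent; 5 h settle; compound transfer by pintool; plates held at 37 C and read at set time points.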

[2] = A CellTox Green Cytotoxicity Assay to monitor cytotoxicity in HEK293 cells - 16 hour (AID 1224888); also: nearly all actives have a fitted effect of over 35% in size; also: potency is read from the fitted curve at half-maximal effect
Outline: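 Cytotoxicity was tracked continuously in HEK293 cells by a DNA-binding dye excluded from viable cells. Compounds were transferred in DMSO 5 h after seeding; fluorescence was recorded at intervals up to 40 h.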

[3] = A CellTox Green Cytotoxicity Assay to monitor cytotoxicity in HepG2 cells - 8 hour (AID 1224890); also: nearly all actives have a fitted effect of over 45% in size; also: potency is read from the fitted curve at half-maximal effect
Outline: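 Real-time, homogeneous cytotoxicity readout: dead-cell DNA staining by CellTox Green in HepG2 monolayers, fluorescence measured at timed intervals up to 40 h of continuous compound exposure.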

[4] = qHTS assay to identify small molecule antagonists of the estrogen receptor alpha (ER-alpha) signaling pathway using the BG1 cell line in the presence of 0.1 nM 17-beta-estradiol - cell viability counter screen (AID 1259241); also: nearly all actives have a fitted effect of over 40% in size; also: potency is read from the fitted curve at half-maximal effect
Outline: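 Viability in VM7Luc4E2 cells after 22 hr compound exposure under 0.1 nM 17beta-estradiol stimulation, by CellTiter-Fluor.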

[5] = qHTS assay to identify small molecule antagonists of the androgen receptor (AR) signaling pathway using the MDA cell line in the presence of 0.5 nM R1881 - cell viability counter screen (AID 1259242); also: nearly all actives have a fitted effect of over 45% in size; also: potency is read from the fitted curve at half-maximal effect
Outline: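 Cytotoxicity toward MDA-kb2 cells is measured by CellTiter-Fluor live-cell protease fluorescence after 16 hr compound exposure at 37C in the presence of 0.5 nM R1881 stimulator.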

[6] = target: Estrogen receptor (Homo sapiens) (UniProt P03372); experiment: qHTS assay to identify small molecule antagonists of the estrogen receptor alpha (ER-alpha) signaling pathway using the BG1 cell line in the presence of 0.1 nM 17-beta-estradiol (AID 1259244); also: nearly all actives have a fitted effect of over 50% in size; also: potency is read from the fitted curve at half-maximal effect
Outline: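 After 5 days in hormone-depleted medium (charcoal-stripped serum, no phenol red), VM7Luc4E2 cells were seeded, incubated 24 h, then co-treated with compound and 0.1 nM (final) estradiol for 22 h before luminescence detection.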

[7] = qHTS assay to identify small molecule HDAC inhibitors (AID 1259364); also: nearly all actives have a fitted effect of over 45% in size; also: potency is read from the fitted curve at half-maximal effect
Outline: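 Homogeneous cell-based luminescent assay of endogenous class I/II HDAC activity; HCT-116 cells, 2 h compound exposure, 30 min HDAC-Glo development at RT.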

[8] = qHTS assay to identify small molecule agonists of the sonic hedgehog signaling (Shh) pathway - cell viability counter screen (AID 1259366); also: nearly all actives have a fitted effect of over 50% in size; also: potency is read from the fitted curve at half-maximal effect
Outline: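 Stable Gli1-Luc NIH/3T3 clone, 2,000 cells/well. Compound exposure 24hr at 37C. Read-out: CellTiter-Fluor fluorescence.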

[9] = qHTS assay to identify small molecule antagonists of the sonic hedgehog signaling (Shh) pathway - cell viability counter screen (AID 1259367); also: nearly all actives have a fitted effect of over 55% in size; also: potency is read from the fitted curve at half-maximal effect
Outline: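 NIH/3T3-derived Gli1-Luc reporter cells, 2,000/well, plated 4 hr before compound addition, then stimulated with conditioned medium for 24 hr at 37C. Viability measured in the same wells by CellTiter-Fluor fluorescence, reagent added at 23 hr for 1 hr.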

[10] = qHTS assay to identify small molecule agonists of the sonic hedgehog signaling (Shh) pathway (AID 1259368; calls by dose curve;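 also: NIH/3T3-derived 3T3Gli1-Luc cells carrying a stable Gli1-driven firefly luciferase reporter; series mostly up to about 92 µM; nearly all actives have a fitted effect of over 15% in size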)
Outline: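 Steps: seed 3T3 Gli1-Luc cells, incubate 4 hr at 37 C, pin-transfer compounds in DMSO alongside a positive control, incubate 24 hr, add luciferase detection reagent, wait 30 min at room temperature, read luminescence.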

[11] = qHTS assay to identify small molecule agonists of the androgen receptor (AR) signaling pathway in the presence of an antagonist - cell viability counter screen (AID 1259379); also: nearly all actives have a fitted effect of over 25% in size; also: potency is read from the fitted curve at half-maximal effect
Outline: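 Fluorescence from CellTiter-Fluor, added after 15 hr and read 1 hr later, gave cell viability. Cells were MDA-kb2 exposed to compounds (15 concentrations) in the presence of 3.0uM nilutamide at 37C, 0% CO2.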

[12] = qHTS assay to identify small molecule agonists of the estrogen receptor beta (ER-beta) signaling pathway - cell viability counter screen (AID 1259380); also: nearly all actives have a fitted effect of over 30% in size; also: potency is read from the fitted curve at half-maximal effect
Outline: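 Same-well viability counter screen. Cells: ER-beta-UAS-bla HEK293T, plated 6 hr before compound, in 2% charcoal-stripped FBS. Compound exposure 16 hr, 37C; viability by CellTiter-Glo luminescence after 30 min at room temperature.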

[13] = qHTS RealTime-Glo MT Cell Viability Assay in HepG2 cells - 0 hour (AID 1224889); also: nearly all actives have a fitted effect of over 50% in size
Outline: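 Cell number in HepG2 cultures estimated from NanoLuc luminescence generated by metabolic reduction of a prosubstrate by living cells. The homogeneous, nonlytic format allowed repeated reads at 0, 8, 16, 24, 32 and 40 h of compound exposure.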

[14] = qHTS assay to identify small molecule HDAC inhibitors - cell viability counter screen (AID 1259365)
Outline: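 Cytotoxicity was gauged in wild-type HCT-116 cells after a brief 2hr treatment with DMSO-dissolved compounds at 37C and 5% CO2, using CellTiter-Glo luminescence developed for 30min at room temperature.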

[15] = target: Estrogen receptor beta (Homo sapiens) (UniProt Q92731); experiment: qHTS assay to identify small molecule agonists of the estrogen receptor beta (ER-beta) signaling pathway (AID 1259377; active = well fitted activation curve with a large enough effect in the signal ratio in the repeat runs, not every such curve was filed as active; the % refers to the signal ratio)
Outline: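 Measured by fluorescence intensity from a B/G FRET beta-lactamase substrate (2 h, room temperature) in ER-beta-UAS-bla HEK293T cells treated with DMSO-dissolved compounds for 16 hr at 37C and 5% CO2.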

[16] = target: Estrogen receptor beta (Homo sapiens) (UniProt Q92731); experiment: qHTS assay to identify small molecule antagonists of the estrogen receptor beta (ER-beta) signaling pathway (AID 1259378; active = well fitted inhibition curve with a large enough effect in the signal ratio in the repeat runs, not every such curve was filed as active; the % refers to the signal ratio; also: potency is read from the fitted curve at half-maximal effect)
Outline: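 ER-beta-UAS-bla HEK293T cells in 2% charcoal-stripped FBS medium treated with compound plus 1nM final 17-beta-estradiol for 16 hr at 37C. Beta-lactamase reporter read by FRET substrate fluorescence after 2 hours at room temperature.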

[17] = qHTS assay to identify small molecule phospholipidosis (PLD) inducers (AID 1259344; active = well fitted curve in the direction sought with a large enough effect; an effect the other way counts as inactive or inconclusive)
Outline: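 HepG2 cells, 900/well, treated with compound plus LipidTOX Red for 24 h at 37 C; amiodarone positive and DMSO negative controls. Fixed with paraformaldehyde/Hoechst, then high-content imaging scored LipidTOX pit count and integrated intensity per well and per cell.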

[18] = qHTS assay to identify small molecule antagonists of the sonic hedgehog signaling (Shh) pathway (AID 1259369; calls by dose curve; also: nearly all actives have a fitted effect of over 45% in size; also: potency is read from the fitted curve at half-maximal effect)
Outline: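 Inhibition of Shh signalling is measured as reduced Gli1-response-element firefly luciferase output in an NIH/3T3-derived stable reporter clone stimulated with conditioned medium for 24hr.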

[19] = target: Androgen receptor (Homo sapiens) (UniProt P10275); experiment: qHTS assay to identify small molecule antagonists of the androgen receptor (AR) signaling pathway using the MDA cell line in the presence of 0.5 nM R1881 (AID 1259243); also: nearly all actives have a fitted effect of over 50% in size
Outline: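 Steps: seed MDA-kb2 cells, incubate 5 hr at 37C; pin-transfer compounds in DMSO; add R1881 to 0.5 nM final; incubate 16 hr; add ONE-Glo, wait 30 min at room temperature; read luminescence.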

Measured: Potency

Chain of Estrogen receptor beta (Homo sapiens) (Q92731 whole entry, looked up): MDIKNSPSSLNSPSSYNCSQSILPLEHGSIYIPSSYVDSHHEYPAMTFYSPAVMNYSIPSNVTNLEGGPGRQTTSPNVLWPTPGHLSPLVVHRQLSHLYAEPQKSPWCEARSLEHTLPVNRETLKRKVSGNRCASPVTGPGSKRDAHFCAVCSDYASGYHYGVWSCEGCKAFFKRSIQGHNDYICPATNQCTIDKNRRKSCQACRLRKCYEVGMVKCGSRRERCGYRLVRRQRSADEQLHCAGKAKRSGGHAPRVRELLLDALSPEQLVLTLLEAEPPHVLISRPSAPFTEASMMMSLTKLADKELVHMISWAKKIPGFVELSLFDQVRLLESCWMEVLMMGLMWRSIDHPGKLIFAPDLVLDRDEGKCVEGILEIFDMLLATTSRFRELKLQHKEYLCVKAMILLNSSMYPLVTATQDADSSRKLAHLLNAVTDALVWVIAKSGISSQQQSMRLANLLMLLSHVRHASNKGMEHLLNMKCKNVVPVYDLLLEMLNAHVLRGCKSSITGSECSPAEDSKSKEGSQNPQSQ
Chain of Estrogen receptor (Homo sapiens) (P03372 whole entry, looked up): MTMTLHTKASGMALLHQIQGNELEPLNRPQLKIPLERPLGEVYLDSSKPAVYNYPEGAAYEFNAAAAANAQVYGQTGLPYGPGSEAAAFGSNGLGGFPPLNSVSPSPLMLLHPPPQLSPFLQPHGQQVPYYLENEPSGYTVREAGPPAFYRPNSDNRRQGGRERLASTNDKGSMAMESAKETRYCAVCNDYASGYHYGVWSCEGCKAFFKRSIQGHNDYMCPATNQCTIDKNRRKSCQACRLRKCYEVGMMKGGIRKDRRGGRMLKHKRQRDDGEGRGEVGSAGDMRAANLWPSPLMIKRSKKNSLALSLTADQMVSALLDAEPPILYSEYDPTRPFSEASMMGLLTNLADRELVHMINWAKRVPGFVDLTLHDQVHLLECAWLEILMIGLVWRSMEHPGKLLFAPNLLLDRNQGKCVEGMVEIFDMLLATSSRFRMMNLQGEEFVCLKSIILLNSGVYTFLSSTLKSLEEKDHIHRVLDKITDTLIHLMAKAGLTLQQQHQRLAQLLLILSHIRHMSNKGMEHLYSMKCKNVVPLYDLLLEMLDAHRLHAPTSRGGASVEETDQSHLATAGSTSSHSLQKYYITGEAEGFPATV
Chain of Androgen receptor (Homo sapiens) (P10275 whole entry, looked up): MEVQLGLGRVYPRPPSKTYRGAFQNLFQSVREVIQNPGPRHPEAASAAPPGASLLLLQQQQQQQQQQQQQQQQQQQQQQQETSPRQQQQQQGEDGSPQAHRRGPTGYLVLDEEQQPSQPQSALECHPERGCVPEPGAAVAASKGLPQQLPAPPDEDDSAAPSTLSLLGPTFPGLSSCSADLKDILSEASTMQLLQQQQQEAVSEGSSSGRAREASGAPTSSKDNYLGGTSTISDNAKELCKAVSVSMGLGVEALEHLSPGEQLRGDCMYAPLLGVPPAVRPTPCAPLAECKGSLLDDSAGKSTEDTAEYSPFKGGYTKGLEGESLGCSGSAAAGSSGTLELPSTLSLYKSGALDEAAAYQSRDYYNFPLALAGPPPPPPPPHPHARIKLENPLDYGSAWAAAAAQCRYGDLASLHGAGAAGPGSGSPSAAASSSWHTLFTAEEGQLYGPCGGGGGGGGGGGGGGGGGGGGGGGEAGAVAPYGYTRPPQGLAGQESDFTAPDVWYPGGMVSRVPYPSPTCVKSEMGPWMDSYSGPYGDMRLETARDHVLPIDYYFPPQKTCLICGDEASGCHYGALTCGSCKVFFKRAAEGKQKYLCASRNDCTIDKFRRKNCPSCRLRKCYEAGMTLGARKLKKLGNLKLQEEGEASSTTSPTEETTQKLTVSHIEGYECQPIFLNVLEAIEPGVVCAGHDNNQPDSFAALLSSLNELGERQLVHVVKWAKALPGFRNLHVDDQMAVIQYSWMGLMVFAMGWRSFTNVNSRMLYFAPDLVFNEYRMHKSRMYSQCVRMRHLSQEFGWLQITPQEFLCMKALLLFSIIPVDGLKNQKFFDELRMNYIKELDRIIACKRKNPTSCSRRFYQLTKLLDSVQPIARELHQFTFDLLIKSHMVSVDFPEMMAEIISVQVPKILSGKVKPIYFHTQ

CCN(CC)c1ccc2c(c1)Oc1cc(N(CC)CC)ccc1C21OC(=O)c2ccccc21
active: [2] 21.3 µM | [3] 23.9 µM | [4] 5.96 µM | [5] 10.6 µM | [8] 3.76 µM | [9] 3.35 µM | [11] 7.5 µM | [12] 10.6 µM
inactive: [1] | [6] | [7] | [10]

O=C(Nc1ccc([N+](=O)[O-])cc1)Nc1ccc([N+](=O)[O-])cc1 (tested in a mixture with another compound)
active: [12] 0.596 µM
not listed: [4] | [6] | [7] | [17] | [18] | [19]
inactive: all other assays above

O=C(CCN1CCC(c2ccccc2)C1)c1ccc2c(c1)OCCO2 (stereo unspecified)
active: [8] 33.5 µM | [18] 18.8 µM
not listed: [4] | [5] | [9] | [11] | [19]
inactive: all other assays above

CN1CCN(CCCN2c3ccccc3Sc3ccc(Cl)cc32)CC1
inactive: [1] | [2] | [4] | [5] | [6] | [7] | [14] | [10] | [11]
active: [8] 10.6 µM | [18] 16.8 µM

O=C(Nc1ccccc1)c1cc(Cl)ccc1O
inactive: [1] | [2] | [3] | [14] | [10] | [15]
active: [5] 17.2 µM | [6] 12.2 µM | [7] 0.686 µM | [9] 54.5 µM | [18] 15.4 µM | [11] 13.7 µM

CCCCCc1ccc(O)cc1
active: [1] 21.9 µM | [2] 38.9 µM
inactive: [4] | [5] | [6] | [7] | [14] | [10] | [16] | [11]

CCCCCCCCSCc1cc(C)c(O)c(CSCCCCCCCC)c1
active: [1] 9.77 µM
not listed: [7] | [9] | [15] | [16] | [17] | [18] | [19]
inactive: all other assays above

C/C(=N\[Si](C)(C)C)O[Si](C)(C)C
not listed: [13] | [15] | [16] | [17] | [19]
inactive: all other assays above

Nc1cccnc1N
inactive: [1] | [2] | [13] | [3] | [5] | [6] | [14] | [10] | [12]

CCCCCCCCc1ccc(Nc2ccc(CCCCCCCC)cc2)cc1
not listed: [4] | [13] | [17]
inactive: all other assays above

S=C1NC=NC2N=CNC12 (stereo unspecified)
active: [12] 3.44 µM
not listed: [6] | [7] | [13] | [15] | [16] | [17] | [19]
inactive: all other assays above

NCc1cccc(C2CCN(C(=O)c3ccc(C#Cc4ccccc4F)o3)CC2)c1
active: [1] 43.6 µM | [2] 49 µM | [3] 49 µM | [4] 68.6 µM | [6] 68.6 µM | [8] 30.6 µM | [9] 24.3 µM | [18] 6.11 µM | [16] 54.5 µM
inactive: [7] | [10] | [15]

CN[C@H]1CC[C@@H](c2ccc(Cl)c(Cl)c2)c2ccc(S(N)(=O)=O)cc21
active: [1] 38.9 µM | [2] 24.5 µM | [6] 61.1 µM | [8] 30.6 µM | [9] 61.1 µM | [18] 3.06 µM | [16] 24.3 µM
inactive: [7] | [14] | [10]

CCN(CCC#N)c1ccc(N=Nc2ccc([N+](=O)[O-])cc2)cc1
active: [7] 15.4 µM
not listed: [6] | [13] | [14] | [17] | [19]
inactive: all other assays above

CN(C)CCOc1ccc(/C(=C(/CCCl)c2ccccc2)c2ccccc2)cc1
active: [1] 40.9 µM | [2] 45.8 µM | [3] 36.4 µM | [8] 51 µM | [18] 36.1 µM | [12] 40.5 µM
inactive: [4] | [7] | [14] | [10]

CCCCCCCC/C=C\CCCCCCCC(=O)N(CCO)CCO
inactive: [13] | [3] | [4] | [5] | [14] | [8] | [9] | [10]
active: [1] 43.5 µM | [6] 30.5 µM | [18] 15.3 µM

O=[N+]([O-])c1ccc(O)c2ncccc12
active: [5] 9.44 µM | [8] 1.88 µM | [18] 0.531 µM | [16] 5.96 µM | [11] 11.9 µM | [12] 0.944 µM
not listed: [3] | [4] | [6] | [9] | [19]
inactive: all other assays above
